Results from PubChem BioAssay (EPA / NIEHS).
Active and inactive are the calls of the source. Rule for the calls: active = hit-call score of the fitted dose curve at least 0.9, where 1 is the maximum; inactive = score below 0.9.

assay: BSK_3C_uPAR: BioMAP Diversity Plus: 3C Assay for Urokinase-type plasminogen activator receptor (uPAR) Biomarker Activity (AID 2282998); conditions: BioMAP 3C HUVEC, uPAR biomarker ELISA; actives raise or lower the signal
In short: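 In this endothelial cell-based assay, human umbilical vein primary cells were treated with chemicals and harvested at 24 h. uPAR was quantified using ELISA, with gains or losses fitted relative to DMSO controls.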

SMILES | outcome | AC50
CCN(CC)c1ccccc1 | inactive | 
FC(F)(F)C(F)(C(F)(F)F)C(F)(F)C(F)(F)CC1CO1 (stereo not given) | inactive | 
CCOP(=S)(OCC)SCSc1ccc(Cl)cc1 |  | 0.397 µM (active)
c1nc[nH]n1 | inactive | 
c1cc2c3c(cccc3c1)CC2 | inactive | 
CCCCC(CC)COP(=O)(Oc1ccccc1)Oc1ccccc1 (stereo not given) |  | 12.1 µM (active)
CCOc1ccc(C(C)(C)COCc2cccc(Oc3ccccc3)c2)cc1 | inactive | 
COP(=O)(O)OC |  | 0.062 µM (active)
Cc1cccc(N)c1 | inactive | 
CC(C)(C)c1ccc(O)cc1 | inactive | 
O=C(O)C1C(C(=O)O)C2(Cl)C(Cl)=C(Cl)C1(Cl)C2(Cl)Cl (stereo not given) | inactive | 
Nc1cc2c3c(c1)C(c1ccccc1)=N[C@@H](NC(=O)c1cccnc1)C(=O)N3CC2 | inactive | 
CCOP(=S)(OCC)SCSCC | inactive | 
OCC1CO1 (stereo not given) | inactive | 
O=P(OCC(Br)CBr)(OCC(Br)CBr)OCC(Br)CBr (stereo not given) |  | 17.4 µM (active)
c1ccc(OP(Oc2ccccc2)Oc2ccccc2)cc1 | inactive | 
CCOS(=O)(=O)OCC | inactive | 
ClC1=C(Cl)C2(Cl)C3C(Cl)C(Cl)CC3C1(Cl)C2(Cl)Cl (stereo not given) |  | 35.8 µM (active)
CC(Cl)(Cl)C(=O)O | inactive | 
OCC(F)(F)OC(F)(F)C(F)(F)OC(F)(F)CO | inactive | 
CCCN(CCC)c1c([N+](=O)[O-])cc(C(C)C)cc1[N+](=O)[O-] |  | 33.7 µM (active)
C=CC(=O)OCC(CC)(COC(=O)C=C)COC(=O)C=C |  | 3.57 µM (active)
CC(Cl)CN(C)C (stereo not given) | inactive | 
O=C(O)C(F)(F)OC(F)(F)C(F)(F)OC(F)(F)C(=O)O | inactive | 
[N-]=[N+]=[N-] | inactive | 
O=C(O)C=CC(F)(C(F)(F)F)C(F)(F)F | inactive | 
CCCCc1ccccc1 | inactive | 
ClC(Cl)(Cl)c1ccccc1 | inactive | 
O=[N+]([O-])c1ccccc1 | inactive | 
CSC(C)(C)C=NO | inactive | 
